Test results from PubChem BioAssay AID1159580 (chemical genetic matrix, 2015).
Values joined by “and” are separate entries in the source; they are usually repeats but may differ in a detail not shown here. Equal values may be shown once. Out of some 5,500 compounds screened, about 2,000 (36%) were called active. Another 18% or so got no clear call; they are omitted. No stated cut-off is given here; in the data, active means normalized growth mostly below about 0.91 (no sharp cut-off); inconclusive means no clear call, values can overlap the other calls; inactive means mostly above about 0.92. Some of the results follow.

Assay: chemical genetic growth profiling, strain panel (AID 1159580);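 further: tested at 20 µM; growth read once vehicle control cultures reached saturation at 30 °C; 1 = growth at the plate median or of vehicle wells; lower values mean less growth of the strain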
Settings: S. cerevisiae deletion strains, growth OD

Measured: normalized growth

CCCCC1=NC2(CCCC2)C(=O)N1Cc1ccc(-c2ccccc2-c2nn[nH]n2)cc1
inactive: locus YAL013W, strain DEP1, hits give low values 0.984 | locus YAL021C, strain ccr4, hits give low values 1.01 | locus YAL026C, strain drs2, hits give low values 1.01 | locus YAL030W, strain snc1, hits give low values 1.02 | locus YBL061C, strain skt5, hits give low values 1.02 | locus YBR009C, strain hhf1, hits give low values 1.01 | locus YBR021W, strain FUR4, hits give low values 0.985 | locus YBR023C, strain chs3, hits give low values 1.01 | locus YBR171W, strain sec66, hits give low values 1.02 | locus YBR229C, strain ROT2, hits give low values 0.938 | locus YBR231C, strain swc5, hits give low values 1.03 | locus YBR279W, strain paf1, hits give low values 1.01 | locus YCL011C, strain gbp2, hits give low values 1.03 | locus YCL016C, strain dcc1, hits give low values 1.01 | locus YCL029C, strain bik1, hits give low values 0.993 | locus YCL069W, strain vba3, hits give low values 1.02 | locus YCR088W, strain abp1, hits give low values 1.02 | locus YDL005C, strain med2, hits give low values 1.03 | locus YDL035C, strain GPR1, hits give low values 0.974 | locus YDL040C, strain nat1, hits give low values 1.02 | locus YDL074C, strain BRE1, hits give low values 1 | locus YDL101C, strain DUN1, hits give low values 0.99 | locus YDL134C, strain PPH21, hits give low values 0.988 | locus YDL185W, strain tfp1, hits give low values 0.987 | locus YDL192W, strain arf1, hits give low values 0.985 | locus YDR001C, strain nth1, hits give low values 1 | locus YDR069C, strain doa4, hits give low values 1.02 | locus YDR101C, strain arx1, hits give low values 0.998 | locus YDR137W, strain rgp1, hits give low values 1.01 | locus YDR150W, strain NUM1, hits give low values 0.97 | locus YDR159W, strain sac3, hits give low values 1.02 | locus YDR162C, strain NBP2, hits give low values 0.982 | locus YDR195W, strain ref2 1.02 | locus YDR297W, strain sur2, hits give low values 1.02 | locus YDR318W, strain mcm21, hits give low values 1 | locus YDR334W, strain swr1, hits give low values 1.02 | locus YDR335W, strain msn5, hits give low values 1 | locus YDR388W, hits give low values 0.999 | locus YDR392W, strain spt3, hits give low values 1.01 | locus YDR502C, strain sam2, hits give low values 0.982 | locus YEL003W, strain gim4, hits give low values 1.01 | locus YEL037C, strain rad23, hits give low values 1.02 | locus YEL061C, strain CIN8 (second series), hits give low values 1.03 | locus YEL061C, strain CIN8, hits give low values 0.979 | locus YER015W, strain faa2, hits give low values 1.02 | locus YER016W, strain bim1, hits give low values 1.01 | locus YER110C, hits give low values 0.977 | locus YER111C, strain swi4, hits give low values 1 | locus YER155C, strain BEM2 (second series), hits give low values 1.05 | locus YER155C, strain BEM2, hits give low values 1.01 | locus YER167W, strain BCK2, hits give low values 0.976 | locus YFR010W, strain ubp6, hits give low values 1.02 | locus YGL078C, strain dbp3, hits give low values 0.969 | locus YGL086W, strain mad1, hits give low values 0.988 | locus YGL167C, strain pmr1, hits give low values 1.02 | locus YGL173C, strain kem1, hits give low values 1.02 | locus YGL227W, strain vid30, hits give low values 1.01 | locus YGL240W, strain doc1, hits give low values 0.993 | locus YGL248W, strain PDE1, hits give low values 0.979 | locus YGL253W, strain hxk2, hits give low values 1.01 | locus YGR078C, strain PAC10, hits give low values 1.02 | locus YGR135W, strain pre9, hits give low values 1.02 | locus YGR229C, strain SMI1, hits give low values 1.01 | locus YGR252W, strain gcn5, hits give low values 0.931 | locus YHR013C, strain ard1, hits give low values 1.01 | locus YHR027C, strain rpn1, hits give low values 1.01 | locus YHR030C, strain SLT2, hits give low values 0.994 and 0.967 | locus YHR079C, strain IRE1 (second series), hits give low values 0.989 | locus YHR079C, strain IRE1, hits give low values 0.973 | locus YHR094C, strain hxt1, hits give low values 0.992 | locus YHR129C, strain ARP1, hits give low values 1 | locus YHR142W, strain chs7, hits give low values 1.01 | locus YHR200W, strain rpn10, hits give low values 0.99 | locus YIL066C, strain RNR3, hits give low values 0.974 | locus YIL073C, strain SPO22, hits give low values 1.01 | locus YIL125W, strain kgd1, hits give low values 0.966 | locus YIR030C, strain dcg1, hits give low values 0.978 | locus YJL092W, strain hpr5, hits give low values 1.01 | locus YJL095W, strain BCK1 (second series), hits give low values 1.02 | locus YJL095W, strain BCK1, hits give low values 1.06 and 1.01 | locus YJL115W, strain asf1, hits give low values 0.999 | locus YJL129C, strain trk1, hits give low values 1.01 | locus YJL134W, strain LCB3, hits give low values 0.98 | locus YJL154C, strain vps35, hits give low values 1.01 | locus YJL164C, strain tpk1, hits give low values 0.997 | locus YJL166W, strain qcr8, hits give low values 1.03 | locus YJL168C, strain set2, hits give low values 0.993 | locus YJL187C, strain SWE1 (second series), hits give low values 1.01 | locus YJR043C, strain POL32, hits give low values 1.02 | locus YJR066W, strain TOR1, hits give low values 0.953 | locus YJR075W, strain HOC1, hits give low values 1.01
